# Reference: PubChem BioAssay (EPA / NIEHS)
# Records with an inconclusive call do not appear. Activity calls are given as the source filed them. How the source made its calls: active means hit-call score of the fitted dose curve at least 0.9, where 1 is the maximum; inconclusive means response in the unintended direction; inactive means score below 0.9.
# Target: Norway rat Vesicular Monoamine Transporter (VMAT2), neurotransmitter transporter, Slc18a2 (gene 25549) (UniProt Q01827)
# Experiment: NVS_TR_rVMAT2: NovaScreen (NVS) Transporter Assay for Norway rat Vesicular Monoamine Transporter (VMAT2), neurotransmitter transporter (AID 2283376);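 further: actives lower the bound radioligand signal below the DMSO level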
# Description: NVS_TR_rVMAT2 is a biochemical, single-readout assay that uses extracted gene-proteins from Rat forebrain in a tissue-based cell-free assay. Measurements were taken 1 hour after chemical dosing in a 96-well plate.NVS_TR_rVMAT2 is one of one assay component(s) measured or calculated from the NVS_TR_rVMAT2 assay. It is designed to make measurements of radioligand binding, a form of binding reporter, as detected with scintillation counting signals by Filter-based radiodetection technology.Data from the assay component NVS_TR_rVMAT2 was analyzed into 1 assay endpoint. This assay endpoint, NVS_TR_rVMAT2, was analyzed in the positive analysis fitting direction relative to DMSO as the negative control and baseline of activity. Using a type of binding reporter, loss-of-signal activity can be used to understand changes in the binding as they relate to the gene Slc18a2. Furthermore, this assay endpoint can be referred to as a primary readout, because the performed assay has only produced 1 assay endpoint. To generalize the intended target to other relatable targets, this assay endpoint is annotated to the transporter intended target family, where the subfamily is vesicular transporter.
# Binding assays used specific radioligands (tritiated, iodinated) with non-radioactive competitive displacement ligands in agonist or antagonist protocols (as indicated) and various reference compounds and inhibitors to titrate specific binding to receptors and transporters. Most enzyme assays (CYPs, kinases, phosphatases, proteases, HDACs) used recombinant protein and specific substrates (fluorescence mostly, some colorimetric and radioactive) and inhibitors, followed by a biochemical separation of substrate and product. All assays for the biochemical HTS were initially run in duplicate at a single concentration (10 uM for CYP450 assays and 25 uM for all others). […] Each assay was run with positive and negative controls, and concurrent controls on every plate. The follow-up (secondary) screen tested active chemical-pairs in concentration series, as well as a few additional assays not tested in the primary screen, some selected negative inactives, and several cases re-run in the concentration series for confirmatory purposes.
# Norway rat Vesicular Monoamine Transporter (VMAT2), neurotransmitter transporter, Slc18a2 (gene 25549), sequence (Q01827 whole entry, looked up): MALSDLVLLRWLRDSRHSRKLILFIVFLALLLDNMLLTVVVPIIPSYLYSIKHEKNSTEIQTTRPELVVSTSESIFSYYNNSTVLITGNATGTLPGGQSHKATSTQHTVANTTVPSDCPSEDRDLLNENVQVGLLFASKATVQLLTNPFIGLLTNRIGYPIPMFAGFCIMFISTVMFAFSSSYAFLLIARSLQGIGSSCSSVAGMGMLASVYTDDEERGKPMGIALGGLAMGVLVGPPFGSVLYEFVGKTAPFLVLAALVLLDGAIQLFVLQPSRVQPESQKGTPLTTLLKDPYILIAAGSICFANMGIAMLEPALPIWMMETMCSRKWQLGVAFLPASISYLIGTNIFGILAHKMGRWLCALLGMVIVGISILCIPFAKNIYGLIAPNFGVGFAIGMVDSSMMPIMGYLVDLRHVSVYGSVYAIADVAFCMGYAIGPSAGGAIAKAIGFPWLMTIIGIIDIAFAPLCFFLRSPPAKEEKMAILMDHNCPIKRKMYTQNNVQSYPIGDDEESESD
row,SMILES,outcome
1,CC(Cc1ccc(OCC(=O)O)cc1)NCC(O)c1csc(C(F)(F)F)n1 (stereo not given),inactive
2,O=P(OCC(Br)CBr)(OCC(Br)CBr)OCC(Br)CBr (stereo not given),inactive
3,Cn1[nH]nnc1=S,inactive

# Target: human Norepinephrine Transporter (NET), SLC6A2 (gene 6530) (UniProt P23975)
# Sequence (P23975 whole entry, looked up): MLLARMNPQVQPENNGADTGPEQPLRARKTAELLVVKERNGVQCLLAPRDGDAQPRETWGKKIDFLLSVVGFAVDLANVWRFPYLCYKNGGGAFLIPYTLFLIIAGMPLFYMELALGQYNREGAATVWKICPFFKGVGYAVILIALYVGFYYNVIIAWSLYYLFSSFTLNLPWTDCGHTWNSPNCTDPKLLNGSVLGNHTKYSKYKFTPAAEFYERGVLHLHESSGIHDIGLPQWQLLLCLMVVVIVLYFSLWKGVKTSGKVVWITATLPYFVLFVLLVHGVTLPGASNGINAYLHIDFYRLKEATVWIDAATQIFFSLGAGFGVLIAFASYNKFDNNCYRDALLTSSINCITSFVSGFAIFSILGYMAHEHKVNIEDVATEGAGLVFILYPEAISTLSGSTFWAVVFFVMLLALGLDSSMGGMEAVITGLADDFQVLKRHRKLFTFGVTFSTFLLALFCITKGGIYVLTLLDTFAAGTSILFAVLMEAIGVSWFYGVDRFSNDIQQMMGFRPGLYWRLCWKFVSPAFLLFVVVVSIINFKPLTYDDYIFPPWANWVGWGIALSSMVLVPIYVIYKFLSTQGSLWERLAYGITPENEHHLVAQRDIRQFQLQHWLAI
# Experiment: NVS_TR_hNET: NovaScreen (NVS) Transporter Assay for human Norepinephrine Transporter (NET) (AID 2283377);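 further: cell-free membrane protein extracted from CHO cells expressing human NET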;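 on AC50: displacement of radioligand from human NET seen as loss of scintillation signal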
# Procedure, shortened: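 Single-concentration duplicate screen at 25 uM, then concentration-response for actives; displacement of specific radioligand from human NET in CHO membrane extracts, filter-based scintillation detection at 1 h relative to DMSO.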
SMILES,AC50,outcome
N#Cc1c(-c2ccc(Cl)cc2)[nH]c(C(F)(F)F)c1Br,16.4 µM (active),
Oc1ccccc1Br,,inactive
Cc1ccc2c(c1N)C(=O)c1ccccc1C2=O,12.2 µM (active),
CCC1(c2ccccc2)C(=O)N=C(O)NC1=O (stereo not given),,inactive

# Target: mouse Estrogen Receptor alpha (Era), Esr1 (gene 13982) (UniProt P19785)
# Sequence (P19785 whole entry, looked up): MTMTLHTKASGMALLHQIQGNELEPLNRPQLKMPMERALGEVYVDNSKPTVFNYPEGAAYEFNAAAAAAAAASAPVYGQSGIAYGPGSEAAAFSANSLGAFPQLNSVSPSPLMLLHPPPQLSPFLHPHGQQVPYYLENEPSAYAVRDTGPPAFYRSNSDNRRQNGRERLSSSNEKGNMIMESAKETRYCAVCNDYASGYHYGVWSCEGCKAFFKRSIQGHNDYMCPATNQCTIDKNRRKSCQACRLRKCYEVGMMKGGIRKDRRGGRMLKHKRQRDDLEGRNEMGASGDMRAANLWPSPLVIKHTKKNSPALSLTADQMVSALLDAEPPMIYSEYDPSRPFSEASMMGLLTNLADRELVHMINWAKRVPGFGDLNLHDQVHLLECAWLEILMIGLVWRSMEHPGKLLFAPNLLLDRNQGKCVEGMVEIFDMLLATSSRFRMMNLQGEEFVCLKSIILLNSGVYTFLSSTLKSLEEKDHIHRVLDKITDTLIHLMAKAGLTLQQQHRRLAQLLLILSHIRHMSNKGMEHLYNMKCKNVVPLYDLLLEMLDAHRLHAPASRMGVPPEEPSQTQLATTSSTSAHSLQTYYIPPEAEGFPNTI
# Experiment: NVS_NR_mERa: NovaScreen (NVS) Nuclear Receptor Binding Assay for mouse Estrogen Receptor alpha (Era) (AID 2283378);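 further: hit means loss of bound radioligand signal relative to DMSO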
# Procedure, shortened: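 Cell-free radioligand competitive displacement binding, read by filter-based scintillation counting 18 h after dosing. Primary screen run in duplicate at 25 uM, actives retested in concentration series; loss of signal versus DMSO.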
row,SMILES,outcome
1,O=P1(N(CCCl)CCCl)NCCCO1 (stereo not given),inactive
2,O=[N+]([O-])c1ccccc1,inactive
3,CO/N=C(/C(=O)OC)c1ccccc1COc1ccccc1C,inactive
4,CCCCc1ccc(O)cc1,inactive
5,CC(Cl)(Cl)C(=O)O,inactive
6,CCOP(=S)(Oc1ccc([N+](=O)[O-])cc1)c1ccccc1 (stereo not given),inactive
7,ClC(Cl)(Cl)c1ccccc1,inactive
8,c1nc[nH]n1,inactive
